ClpP mod – qHTS Assay for Activators of ClpP; AID 651965, 2013; 1.9% of 340,000 active; Potency, µM (top dose mostly 57.5 µM), inactives show top-dose activity change, negative = active; ATP-dependent Clp protease proteolytic subunit (Bacillus subtilis (strain 168)), P80244; purified B. subtilis ClpP, FRET peptide cleavage, 20 min; active = well fitted falling curve with a large enough effect; inconclusive = small, poorly fitted or top-dose-only effect; inactive = no such curve, though single readings can be large or run the other way; also: potency is read from the fitted curve at half-maximal effect; the source files actives as falling curves though it sought activators and does not explain the sign; nearly all actives have a fitted effect of over 65% in size
Target sequence (P80244 whole entry, looked up): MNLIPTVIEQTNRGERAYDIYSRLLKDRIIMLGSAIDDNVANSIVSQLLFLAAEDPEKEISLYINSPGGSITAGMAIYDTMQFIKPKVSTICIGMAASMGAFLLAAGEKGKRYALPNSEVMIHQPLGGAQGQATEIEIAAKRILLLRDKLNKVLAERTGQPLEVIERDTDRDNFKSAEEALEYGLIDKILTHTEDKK
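ClpP 10 microg/mL final, pH 8 Tris/KCl buffer with BSA, glycerol, Tween-20; compound pinned in; FRET-FV substrate; RT 20 min; Ex320/Em430; ΔFRET vs ADEP 5.8 microM, DMSO, no enzyme.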
MLL CXXC-DNA inh – inhibitors of human MLL CXXC domain-DNA interaction; Q03164; MLL-CXXC / FITC-HOXA9 DNA fluorescence polarization; Potency, µM (highest dose often 115 µM), for inactives: at the highest dose activity change, negative = inhibition, usual class: inhibitors; 0.037% of 290,000 active; AID 2662; active = well fitted inhibition curve with a large enough effect in the polarisation, with a control signal flat, not every such curve was filed as active; inconclusive = small, poorly fitted or top-dose-only effect, or effect the other way, or a change in a side signal; inactive = no such curve, though single readings can be large or run the other way; the % refers to the polarisation; also: potency is read from the fitted curve at half-maximal effect
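Fluorescence polarization: 7 uM MLL-CXXC (stock) preincubated 5 min with compounds, then 50 nM fluorescein-HOX-A9 DNA (stock) added; 30 min ambient. Buffer 50 mM Tris-HCl pH 7.5, 50 mM NaCl, 1 mM DTT, 0.05% BSA.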
Menin MLL FP TR – inhibitors of human menin-MLL interaction, mutant MLL peptide; Menin + Texas Red MLL mutant peptide, fluorescence polarization; Potency, µM (highest dose often 61.6 µM), without a hit: at the highest dose FP activity change, negative = inhibition, hits mostly inhibitors; 0.23% of 270,000 active; active = well fitted inhibition curve with a large enough effect in the polarisation, with a control signal flat, not every such curve was filed as active; inconclusive = small, poorly fitted or top-dose-only effect, or effect the other way, or a change in a side signal; inactive = no such curve, though single readings can be large or run the other way; the % refers to the polarisation; also: potency is read from the fitted curve at half-maximal effect; % of control where 0% means no effect
Target sequence (O00255 whole entry, looked up): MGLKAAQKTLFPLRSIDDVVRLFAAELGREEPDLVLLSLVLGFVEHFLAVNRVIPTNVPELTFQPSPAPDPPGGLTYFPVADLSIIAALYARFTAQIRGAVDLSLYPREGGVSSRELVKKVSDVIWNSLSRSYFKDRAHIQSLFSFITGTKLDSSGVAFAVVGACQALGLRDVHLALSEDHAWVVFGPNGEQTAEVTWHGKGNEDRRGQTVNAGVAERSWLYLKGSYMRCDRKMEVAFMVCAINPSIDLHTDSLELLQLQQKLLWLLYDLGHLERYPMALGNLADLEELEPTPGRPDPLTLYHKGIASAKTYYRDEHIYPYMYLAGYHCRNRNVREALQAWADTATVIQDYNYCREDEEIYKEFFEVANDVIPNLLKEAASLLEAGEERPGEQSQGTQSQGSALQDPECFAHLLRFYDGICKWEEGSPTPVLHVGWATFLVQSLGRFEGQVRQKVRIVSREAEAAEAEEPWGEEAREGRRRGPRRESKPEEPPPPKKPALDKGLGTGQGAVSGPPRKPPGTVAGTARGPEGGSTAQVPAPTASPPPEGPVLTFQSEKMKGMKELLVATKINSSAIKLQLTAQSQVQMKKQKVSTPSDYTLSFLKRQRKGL
Menin MLL FP FL – displaces fluorescein MLL peptide from human menin; Fluorescence polarization, fluorescein-MLL peptide displacement from menin; FP activity change, % at 61.4 µM; 290,000 tested, under 10 active; active = well fitted curve in the direction sought with a large enough effect in the polarisation, not every such curve was filed as active; inconclusive = small, poorly fitted or top-dose-only effect, or effect the other way, or a change in a side signal; inactive = no such curve, though single readings can be large or run the other way; the % refers to the polarisation; also: % of control where 0% means no effect
Epigenetic derep – regulators of epigenetic silencing causing reporter derepression in mouse cells; 0.2% of 280,000 active; Potency, µM (titrated, usually from 53.9 µM), without a hit: at the highest dose GFP activation, usual class: activators; murine LDR cells, GFP reporter derepression, 30 h; also: potency is read from the fitted curve at half-maximal effect; % of control where 0% means no effect; nearly all actives have a fitted effect of over 60% in size
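Derepression of a silenced CMV-GFP reporter in murine LDR cells is scored by enumerating GFP-positive cells with a laser-scanning microplate cytometer after 30 hours of treatment at 37 C.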
PINK1 modulator – changes PINK1 expression; PINK1 immunofluorescence, high-content cytometry, 24 h; Potency, µM (series often up to 76.6 µM), for inactives: at the top dose activation (PINK1 increase), hits mostly activators; AID 624263; 0.2% of 410,000 active; active = well fitted activation curve with a large enough effect; inconclusive = small, poorly fitted or top-dose-only effect; cell line not stated here; also: potency is read from the fitted curve at half-maximal effect; % of control where 0% means no effect; nearly all actives have a fitted effect of over 65% in size
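Stable cell line treated 24 h with compounds at 5 concentrations (CCCP controls), then fixed and immunostained for PINK1 plus nuclear and cell stains; PINK1 immunofluorescence quantified by laser-scanning microplate cytometry.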
ClpP inh valid – Bacillus subtilis ClpP inhibition, validated hit; shares compounds with ClpP mod; purified B. subtilis ClpP, FRET-FV substrate cleavage, 20 min; Potency, µM (series often up to 57.5 µM), for the others: at the top dose activity change, negative = inhibition, usual class: inhibitors; 40% of 470 active; also: potency is read from the fitted curve at half-maximal effect; % is scaled to controls: 0 for no effect and ±100 for the full control effect; nearly all actives have a fitted effect of over 70% in size
Numbers without * were called inactive; ? = inconclusive; / = no result given; [ ] = dose if it differs, or a comment. Compounds with a hit are over-represented: about 1.9% of the library has one in this group of screens. Unless noted, calls follow the shape of the dose curve; as a rule, active = well fitted curve in the direction sought with a large enough effect; inconclusive = small, poorly fitted or top-dose-only effect, or another doubt; inactive = no such curve, though single readings can be large; an effect the other way counts as inactive or inconclusive.

SMILES	ClpP mod	MLL CXXC-DNA inh	Menin MLL FP TR	Menin MLL FP FL	Epigenetic derep	PINK1 modulator	ClpP inh valid
Cc1c(C(=O)NCc2ccc3c(c2)OCO3)cnn1-c1ncc2c(n1)-c1ccccc1CC2	/	/	/	/	/	1%	/
Cn1c(NCCN2CCOCC2)nc2c1c(=O)n(Cc1cccc(Cl)c1)c(=O)n2C	3.2µM*	-1%	-2%	-1	2%	0%	0%
C[N+]1(CC(=O)c2ccc3ccccc3c2)CCOCC1	-27%	/	/	/	/	2%	/
COc1ccc(-c2cc(C(=O)O)c3ccccc3n2)c(OC)c1	-13%	-5%	39%	6	0%	1%	/
Cc1ccc(NC(=O)c2ccc(NC(=O)N3CCSc4ncccc43)cc2)c(C)c1	?	/	/	/	-2%	0%	/
COc1ccc(NC(=O)c2oc3ccccc3c2NC(=O)c2ccco2)c(OC)c1	357%	11%	-2%	-1	3%	?	?
Fc1ccc(CNc2cnccn2)cc1	3.2µM*	2%	12%	3	0%	12%[38.3 µM]	22µM*
O=C(Nc1cccc(-c2cn3cccnc3n2)c1)c1ccc(Br)o1	3.5µM*	-7%	-13%	1	0%	-4%[38.3 µM]	2.7µM*
NC(=O)C1(Nc2ccccc2)CCCC1	1%	/	/	/	/	1%	/
O=C(NCC1(N2CCOCC2)CCCCCC1)c1cnn(-c2nccc(-c3ccco3)n2)c1C1CC1	/	/	/	/	/	1%	/
CC(=O)Nc1ccc(S(=O)(=O)NCCC(=O)Nc2cc(C)ccn2)cc1	1%	/	/	/	/	0%	/
Cc1ccc2[nH]c3c(c2c1)CCc1cn[nH]c1-3	2.8µM*	-1%	?	2	-5%	-5%[38.3 µM]	24µM*
NC(=S)Nc1cc2ccccc2c2ccccc12	34%	12%	32%	3	-2%	-2%	19%
CC1(C)Cc2nc3oc4c(NCc5ccccc5)ncnc4c3cc2CO1	2.8µM*	2%	-8%	-1	-3%	14%	9.7µM*
COC(=O)c1c(OCc2cccnc2)cc(=O)n2c1CCN(C(=O)c1c3c(nn1C)CCCC3)CC2	/	/	/	/	/	0%	/
COC(=O)CC1C(=O)NCCN1C(=O)CN1Cc2ccccc2OC(c2ccccc2)C1 (stereo unspecified)	/	/	/	/	/	2%	/
CCCn1c(=O)c2c(C(F)(F)F)cc(-c3ccco3)nc2n(CCC)c1=O	1.8µM*	6%	/	4	-1%	-6%[38.3 µM]	6.9µM*
O=S(=O)(c1ccc(-c2csc(Nc3ccc(Br)cc3)n2)cc1)N1CCCC1	3.2µM*	?	/	/	6%	7%	27µM*
Oc1ccc(-c2cnccn2)cc1CN1CCN(C2CCCCC2)CC1	/	/	/	/	/	0%	/
COCCCNC(=O)c1c(N)n(-c2cccc(S(N)(=O)=O)c2)c2nc3ccccc3nc12	8.9µM*	11%	-14%	4	-1%	0%	?
Cc1cc[n+](CCC2CCCCC2)c2ccccc12	4%	/	/	/	/	/	/
O=C(c1ccncc1)N1CCN(S(=O)(=O)c2cccc(Cl)c2)CC1	3.2µM*	/	/	/	/	1%	0%
O=C1CCN(Cc2cccc(C(F)(F)F)c2)CCN1Cc1ccccn1	/	/	/	/	/	1%	/
Cc1ccc(/C=N/N=C/c2ccc(C)s2)s1	0%	-2%	1%	-2	-2%	14%	/
Cc1ccc(CCNC(=O)c2cc(C)nc3c2c(C)nn3-c2ccc(C)cc2)cc1	70%	/	/	/	-1%	1%	27µM*
SMILES	ClpP mod	MLL CXXC-DNA inh	Menin MLL FP TR	Menin MLL FP FL	Epigenetic derep	PINK1 modulator	ClpP inh valid
COc1ccc(O)c(CN2CCC3(CCC(CNC(=O)c4ccccc4)O3)CC2)c1 (stereo unspecified)	/	/	/	/	/	0%	/
COc1ccc(CNC(=O)c2cnc3sc4cc(OC)ccc4n3c2=O)cc1	-27%	/	/	/	1%	0%	/
CN(C)CCOC1c2ccccc2CCc2ccc3ccccc3c21 (stereo unspecified)	45%	/	/	/	/	-4%	0%
Cc1cc(-c2nc3ncccc3o2)ccc1NC(=S)NC(=O)c1ccco1	/	1%	?	4	-1%[10.1 µM]	-1%	/
C[C@@]12C(=O)OC(=O)[C@]1(C)[C@H]1CC[C@@H]2O1	/	-2%[51.4 µM]	16%[24.8 µM]	-3[24.8 µM]	?	/	/
O=C(Nc1cccc(-c2nc3ccccc3[nH]2)c1)c1cccc(NC(=O)c2ccco2)c1	?	146%	?	4	0%	-14%[38.3 µM]	/
Nc1c(C(=O)NCCN2CCOCC2)c2nc3ccccc3nc2n1-c1cccc(F)c1	10µM*	6%	1%	4	-3%	0%	22µM*
O=C(NCc1ccccc1)C(c1ccc(-c2ccccc2)cc1)n1c(=O)c(-c2cc3ccccc3[nH]2)nc2ccccc21 (stereo unspecified)	36%	/	/	/	/	/	10%
CC(O)C1CCC2C3CCC4CC(O)CCC4(C)C3CCC12C (stereo unspecified)	/	-11%	6%	3	/	/	/
c1cncc(-c2nnc(-c3cccs3)o2)c1	8.9µM*	2%	-6%	0	1%	1%	19µM*
CC(=O)Nc1ccc(NC(=O)/C=C/c2ccc3c(c2)OCO3)cc1	/	6%	-21%	0	2%	0%	/
CC(C)c1nc(NCCO)c(C#N)c2c1CCCC2	/	-1%	/	4	3%	-1%	/
COc1ccc2cc(CNCc3ccccc3C(F)(F)F)c(N3CCCC(CO)C3)nc2c1 (stereo unspecified)	/	/	/	/	/	0%	/
CCN(CC(=O)Nc1c(F)cccc1F)C(=O)Cc1csc(-c2ccc(OC)c(OC)c2)n1	3.2µM*	/	/	/	/	0%	12µM*
CCOc1ccccc1NC(=O)c1cc2ccccc2o1	53%	/	/	/	/	1%	-14%
Cc1ccc(CNC(=O)c2cnc(N3CCCCC3)c3ccccc23)cc1	?	/	/	/	0%	0%	/
O=C(Nc1ccc2ccccc2c1)C(c1ccccc1F)n1c(=O)c(-c2cc3ccccc3[nH]2)nc2ccccc21 (stereo unspecified)	54%	/	/	/	/	/	6%
